Whole data set: some 11,000 sequences, median “log2 fold change” near 0.00022, cut for the highest 2% near 0.34. The list shows a part of the results.
Each sequence was assayed against GST-SBP-SLBP (stem-loop binding protein) (Homo sapiens, UniProt Q14493 1-270) (assay: targeted RNA Bind-n-Seq; RBNS binding buffer: 25 mM Tris pH 7.5, 150 mM KCl, 3 mM MgCl2, 0.1% Tween, 0.5 mg/mL BSA, 1 mM DTT; 27 nM protein, 750 pM RNA pool; temperature not stated; high values mean tight binding). Conditions: protein: recombinant; tags: N-terminal GST and SBP (pGEX6P1-SBP); structured_RNA.
How it was run: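 A designed RNA oligo pool, transcribed with T7, was present at 750 pM and incubated in RBNS binding buffer with 27 nM of GST-SBP-tagged protein that had been expressed in Rosetta(DE3) pLysS E. coli and purified with glutathione. After reverse transcription with a 10-nucleotide barcoded primer and PCR, the bound RNA was sequenced as 200-cycle paired-end reads on a MiSeq. Each sequence's binding signal is the DEseq binary-logarithm fold change in read counts, computed after joining reads with FLASH, aligning with HISAT2 and collapsing by barcode.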

“GGUCACGUCUCAAUCAACUCCAAAGAGGGGGGGAAAACCCCUUUGCCCUCAUUCUCAACAGCUCGCAGUCAAG” and “GGUCACGUCUCAAUCAACUCCAAAGAGGGGGGGAAAACCCCUUUGCCCUCGAAAUCAACAGCUCGCAGUCAAG” are within error of each other in binding signal: 0.342 ± 0.438 log2 fold change for the first, 0.347 ± 0.378 log2 fold change for the second.

“GGUCACGUCUCAAUCAACUCCAAAGAGGGGGGGAAAACCCCUUUGCCCUCAAUAUCAACAGCUCGCAGUCAAG” and “GGUCACGUCUCAAUCAACUCUCAAGAGGGGGGGAAAACCCCUUUGCCCUCCAAAUCAACAGCUCGCAGUCAAG” are within error of each other in binding signal: 0.359 ± 0.439 log2 fold change for the first, 0.327 ± 0.445 log2 fold change for the second.

“GGUCACGUCUCAAUCAACUCCAAAGAGGGGGGGAAAACCCCUUUGCCCUCCAAUUCAACAGCUCGCAGUCAAG” and “GGUCACGUCUCAAUCAACUCUCUCGAGGGGGGGAAAACCCCUUUGCCCUCAAAAUCAACAGCUCGCAGUCAAG” are within error of each other in binding signal: 0.304 ± 0.412 log2 fold change for the first, 0.354 ± 0.38 log2 fold change for the second.

“GGUCACGUCUCAAUCAACUCACAAGAGGGGGGGAAAACCCCUUUGCCCUCAUCCUCAACAGCUCGCAGUCAAG” and “GGUCACGUCUCAAUCAACUCUCUAGAGGGGGGGAAAACCCCUUUGCCCUCGAAAUCAACAGCUCGCAGUCAAG” are within error of each other in binding signal: 0.34 ± 0.422 log2 fold change for the first, 0.342 ± 0.443 log2 fold change for the second.

“GGUCACGUCUCAAUCAACUCUCUAGAGGGGGGGAAAACCCCUUUGCCCUCGUCAUCAACAGCUCGCAGUCAAG” and “GGUCACGUCUCAAUCAACUCUCUAGAGGGGGGGAAAACCCCUUUGCCCUCAUCCUCAACAGCUCGCAGUCAAG” are within error of each other in binding signal: 0.374 ± 0.381 log2 fold change for the first, 0.441 ± 0.424 log2 fold change for the second.

“GGUCACGUCUCAAUCAACUCUCUCGAGGGGGGGAAAACCCCUUUGCCCUCAACAUCAACAGCUCGCAGUCAAG” and “GGUCACGUCUCAAUCAACUCUCUAGAGGGGGGGAAAACCCCUUUGCCCUCCGUUUCAACAGCUCGCAGUCAAG” are within error of each other in binding signal: 0.307 ± 0.399 log2 fold change for the first, 0.354 ± 0.438 log2 fold change for the second.

“GGUCACGUCUCAAUCAACUCAUUCGAGGGGGGGAAAACCCCUUUGCCCUCAUCAUCAACAGCUCGCAGUCAAG” and “GGUCACGUCUCAAUCAACUCCUAAGAGGGGGGGAAAACCCCUUUACCCUCAAUCUCAACAGCUCGCAGUCAAG” are within error of each other in binding signal: 0.363 ± 0.407 log2 fold change for the first, 0.429 ± 0.444 log2 fold change for the second.

“GGUCACGUCUCAAUCAACUCCUAAGAGGGGGGGAAAACCCCUUUACCCUCACUAUCAACAGCUCGCAGUCAAG” and “GGUCACGUCUCAAUCAACUCCUAAGAGGGGGGGAAAACCCCUUUACCCUCCGCAUCAACAGCUCGCAGUCAAG” are within error of each other in binding signal: 0.433 ± 0.43 log2 fold change for the first, 0.313 ± 0.425 log2 fold change for the second.

“GGUCACGUCUCAAUCAACUCCUAAGAGGGGGGGAAAACCCCUUUACCCUCGUCCUCAACAGCUCGCAGUCAAG” and “GGUCACGUCUCAAUCAACUCCUUAGAGGGGGGGAAAACCCCUUUGCCCUCGAAUUCAACAGCUCGCAGUCAAG” are within error of each other in binding signal: 0.382 ± 0.439 log2 fold change for the first, 0.379 ± 0.448 log2 fold change for the second.

“GGUCACGUCUCAAUCAACUCUUUAGAGGGGGGGAAAACCCCUUUGCCCUCGAAUUCAACAGCUCGCAGUCAAG” and “GGUCACGUCUCAAUCAACUCUUUAGAGGGGGGGAAAACCCCUUUGCCCUCAACUUCAACAGCUCGCAGUCAAG” are within error of each other in binding signal: 0.388 ± 0.441 log2 fold change for the first, 0.318 ± 0.415 log2 fold change for the second.

“GGUCACGUCUCAAUCAACUCUAUAGAGGGGGGGAAAACCCCUUUGCCCUCGAAUUCAACAGCUCGCAGUCAAG” and “GGUCACGUCUCAAUCAACUCUCACGAGGGGGGGAAAACCCCUUUGCCCUCAAUUUCAACAGCUCGCAGUCAAG” are within error of each other in binding signal: 0.377 ± 0.432 log2 fold change for the first, 0.305 ± 0.454 log2 fold change for the second.

“GGUCACGUCUCAAUCAACUCUCACGAGGGGGGGAAAACCCCUUUGCCCUCACUUUCAACAGCUCGCAGUCAAG” and “GGUCACGUCUCAAUCAACUCAAAAGAGGGGGGGAAAACCCCUUUGCCCUCACUUUCAACAGCUCGCAGUCAAG” are within error of each other in binding signal: 0.351 ± 0.41 log2 fold change for the first, 0.573 ± 0.412 log2 fold change for the second.

“GGUCACGUCUCAAUCAACUCAUAAGAGGGGGGGAAAACCCCUUUGCCCUCAAUCUCAACAGCUCGCAGUCAAG” and “GGUCACGUCUCAAUCAACUCUCAAGAGGGGGGGAAAACCCCUUUGCCCUCGUAAUCAACAGCUCGCAGUCAAG” are within error of each other in binding signal: 0.373 ± 0.408 log2 fold change for the first, 0.452 ± 0.411 log2 fold change for the second.

“GGUCACGUCUCAAUCAACUCAAAAGAGGGGGGGAAAACCCCUUUGCCCUCACAAUCAACAGCUCGCAGUCAAG” and “GGUCACGUCUCAAUCAACUCUCAAGAGGGGGGGAAAACCCCUUUGCCCUCACUUUCAACAGCUCGCAGUCAAG” are within error of each other in binding signal: 0.31 ± 0.383 log2 fold change for the first, 0.453 ± 0.436 log2 fold change for the second.

“GGUCACGUCUCAAUCAACUCUCAAGAGGGGGGGAAAACCCCUUUGCCCUCAACAUCAACAGCUCGCAGUCAAG” and “GGUCACGUCUCAAUCAACUCUCAAGAGGGGGGGAAAACCCCUUUGCCCUCCAUGUCAACAGCUCGCAGUCAAG” are within error of each other in binding signal: 0.531 ± 0.415 log2 fold change for the first, 0.411 ± 0.415 log2 fold change for the second.

“GGUCACGUCUCAAUCAACUCACACGAGGGGGGGAAAACCCCUUUGCCCUCAACAUCAACAGCUCGCAGUCAAG” and “GGUCACGUCUCAAUCAACUCUAAAGAGGGGGGGAAAACCCCUUUGCCCUCACUAUCAACAGCUCGCAGUCAAG” are within error of each other in binding signal: 0.529 ± 0.425 log2 fold change for the first, 0.331 ± 0.434 log2 fold change for the second.

“GGUCACGUCUCAAUCAACUCCUAAGAGGGGGGGAAAACCCCUUUGCCCUCACCGUCAACAGCUCGCAGUCAAG” and “GGUCACGUCUCAAUCAACUCCUAAGAGGGGGGGAAAACCCCUUUGCCCUCACUUUCAACAGCUCGCAGUCAAG” are within error of each other in binding signal: 0.325 ± 0.438 log2 fold change for the first, 0.38 ± 0.429 log2 fold change for the second.

“GGUCACGUCUCAAUCAACUCUAAAGAGGGGGGGAAAACCCCUUUGCCCUCACUUUCAACAGCUCGCAGUCAAG” and “GGUCACGUCUCAAUCAACUCAAUCGAGGGGGGGAAAACCCCUUUGCCCUCACUUUCAACAGCUCGCAGUCAAG” are within error of each other in binding signal: 0.415 ± 0.443 log2 fold change for the first, 0.594 ± 0.435 log2 fold change for the second.

“GGUCACGUCUCAAUCAACUCCUAAGAGGGGGGGAAAACCCCUUUGCCCUCAUUCUCAACAGCUCGCAGUCAAG” and “GGUCACGUCUCAAUCAACUCAAUAGAGGGGGGGAAAACCCCUUUACCCUCCAUAUCAACAGCUCGCAGUCAAG” are within error of each other in binding signal: 0.335 ± 0.447 log2 fold change for the first, 0.379 ± 0.407 log2 fold change for the second.

“GGUCACGUCUCAAUCAACUCCUCAGAGGGGGGGAAAACCCCUUUACCCUCCACCUCAACAGCUCGCAGUCAAG” and “GGUCACGUCUCAAUCAACUCAAUAGAGGGGGGGAAAACCCCUUUACCCUCCACCUCAACAGCUCGCAGUCAAG” are within error of each other in binding signal: 0.326 ± 0.442 log2 fold change for the first, 0.349 ± 0.417 log2 fold change for the second.

“GGUCACGUCUCAAUCAACUCACAAGAGGGGGGGAAAACCCCUUUACCCUCGAUAUCAACAGCUCGCAGUCAAG” and “GGUCACGUCUCAAUCAACUCCAUAGAGGGGGGGAAAACCCCUUUACCCUCACACUCAACAGCUCGCAGUCAAG” are within error of each other in binding signal: 0.383 ± 0.425 log2 fold change for the first, 0.698 ± 0.433 log2 fold change for the second.

“GGUCACGUCUCAAUCAACUCCAUAGAGGGGGGGAAAACCCCUUUACCCUCACAUUCAACAGCUCGCAGUCAAG” and “GGUCACGUCUCAAUCAACUCAAUAGAGGGGGGGAAAACCCCUUUACCCUCGAUAUCAACAGCUCGCAGUCAAG” are within error of each other in binding signal: 0.32 ± 0.406 log2 fold change for the first, 0.435 ± 0.406 log2 fold change for the second.

“GGUCACGUCUCAAUCAACUCCCCAGAGGGGGGGAAAACCCCUUUACCCUCCAUAUCAACAGCUCGCAGUCAAG” and “GGUCACGUCUCAAUCAACUCCCCAGAGGGGGGGAAAACCCCUUUACCCUCCAUCUCAACAGCUCGCAGUCAAG” are within error of each other in binding signal: 0.573 ± 0.413 log2 fold change for the first, 0.313 ± 0.439 log2 fold change for the second.

Sequence “GGUCACGUCUCAAUCAACUCUUUAGAGGGGGGGAAAACCCCUUUACCCUCGAUAUCAACAGCUCGCAGUCAAG” has a binding signal of 0.336 ± 0.435 log2 fold change.
